In PubChem BioAssay AID687 (PCMD, 2007):
The whole screen tested about 33,000 compounds, of which about 95 (0.3%) were called active.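 How the source made its calls: active means inhibition above 40% in the primary screen; inactive means the rest.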 The sample as a whole holds a higher share of actives than the screen did.

Biological target: Coagulation factor XI (Homo sapiens) (UniProt P03951)
Assay: human FXIa protease inhibitors, primary screen, biochemical, single compound per well (AID 687);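 further: 0% = enzyme without compound and 100% = blank wells lacking enzyme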
Settings: purified human FXIa, fluorogenic AMC substrate cleavage; at 10 µM; hits give high values

Sequence of Coagulation factor XI (Homo sapiens) (P03951 19-387 limits assumed): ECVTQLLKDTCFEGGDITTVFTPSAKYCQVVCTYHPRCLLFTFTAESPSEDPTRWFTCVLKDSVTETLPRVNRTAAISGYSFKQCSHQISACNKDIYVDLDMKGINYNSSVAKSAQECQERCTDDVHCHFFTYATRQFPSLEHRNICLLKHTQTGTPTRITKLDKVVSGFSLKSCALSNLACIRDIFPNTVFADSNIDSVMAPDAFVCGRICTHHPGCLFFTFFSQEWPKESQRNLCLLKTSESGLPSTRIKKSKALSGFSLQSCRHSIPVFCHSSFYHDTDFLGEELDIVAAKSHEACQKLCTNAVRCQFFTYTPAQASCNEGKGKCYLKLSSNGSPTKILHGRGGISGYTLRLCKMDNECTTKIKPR
Sequence of Coagulation factor XI (Homo sapiens) (P03951 388-625 limits assumed): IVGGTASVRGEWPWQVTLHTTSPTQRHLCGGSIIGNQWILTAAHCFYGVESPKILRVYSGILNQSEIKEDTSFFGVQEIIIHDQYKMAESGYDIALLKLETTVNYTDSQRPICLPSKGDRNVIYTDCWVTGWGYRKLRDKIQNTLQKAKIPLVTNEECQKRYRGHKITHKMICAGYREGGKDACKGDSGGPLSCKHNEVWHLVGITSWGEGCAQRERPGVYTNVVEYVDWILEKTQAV

inhibition, active:
N#Cc1c(N)nc2c3c(sc(=N)c2c1N)NC(=O)CC3c1ccccc1Cl (centres undefined) 40.9%

inhibition, inactive:
COCCn1c(=S)[nH]c2cc(C(=O)NCCc3ccc(OC)c(OC)c3)ccc2c1=O 1.93%
Cc1ccsc1C(=O)OCC(=O)c1cc2ccccc2o1 3.48%
O=c1c2ccccc2nc(N/N=C/c2ccccc2)n1O 6.82%
COC(=O)/C(=C\Nc1ccccc1)NC(=O)c1ccc(Cl)cc1Cl 7.22%
CC1(C)CC(=O)NC=C(c2ccccc2)C1 2.57%
COc1ccc(CN2CCn3ncc(C(=O)Nc4ccc(Cl)cc4Cl)c3C2=O)cc1 8.32%
CCC(=O)NC(Nc1nc2ccc(C)cc2s1)(C(=O)OC)C(F)(F)F (centres undefined) 0.39%
CCc1ccc(CNC(=O)C2CC(=O)N(CCc3ccc(C)cc3)C2)cc1 (centres undefined) 1.74%
CC(C)(C)c1nc2ccccc2c(=O)n1N1C(=O)c2ccccc2C1=O 2.66%
COC(=O)C1C(=O)NCC1c1ccc(C)cc1 (centres undefined) 8.67%
COc1ccc(Cl)cc1C(=O)Nc1ccc(N(C)C(C)=O)cc1 13.5%
CCOC(=O)CN(Cc1ccc(OC)c(OC)c1)S(=O)(=O)c1ccc(OC)cc1 6.28%
O=C(NC1CCCCC1)c1ccc(CNc2c(N3CCOCC3)c(=O)c2=O)cc1 -0.69%
COc1ccc(C)cc1NC(=O)CCS(=O)(=O)c1cccc2nonc12 24.9%
COc1ccccc1NC(=O)C1CCCN(c2cc(C)nc3ncnn23)C1 (centres undefined) -7.53%
O=C(Nc1ccc(Sc2ccc(Br)cc2)cc1)c1ccco1 5.67%
Cc1cc(C(=O)OC(C)C(=O)Nc2cccc(S(=O)(=O)N3CCOCC3)c2)c(C)o1 (centres undefined) -5.93%
C=CCC(NCc1ccco1)c1ccc(OC)cc1 (centres undefined) 4.05%
Cc1ccc(OCCCC(=O)Nc2ccc(N3CCOCC3)cc2)cc1 3.13%
COCCn1c(C)cc(C2=NNC(=Nc3ccc(F)cc3)SC2)c1C -6.11%
O=C1C=C(NCCNc2c(F)c(F)c(CO)c(F)c2F)CCC1 -9.07%
C=CCn1c(N)cc(=O)nc1SCC(=O)Nc1cccc2ccccc12 9.45%
CCOC(=O)c1c(N)sc(C(C)=O)c1C 5.4%
COc1ccccc1N(C(=O)Cn1nnc2ccccc21)C(C(=O)NCc1ccco1)c1ccc(C)o1 (centres undefined) -1.36%
COC(=O)c1cccc(N(C(=O)c2ccco2)C(C(=O)NC2CCCC2)c2ccco2)c1 (centres undefined) -11.4%
COc1ccc(-c2cc(C)nc3nc(N)nn23)cc1 -7.55%
COc1ccc(-c2cc3nc(C)c(CCC(=O)NC(C)CCc4ccco4)c(C)n3n2)c(OC)c1 (centres undefined) 0.38%
C=C(C)CNC(=S)/N=c1\scc(C)n1CC -6.03%
CCOc1ccc(C(O)Cc2nc3ccccc3n2C)cc1 (centres undefined) 4.61%
CC(NC(=O)Nc1ccccc1)c1ccccc1 (centres undefined) -3.02%
Cn1c(CC(=O)Nc2ccccc2)nnc1SCC(=O)c1ccccc1 -6.46%
Cc1cccc(Cn2c(SCCO)nc3c2c(=O)n(C)c(=O)n3C)c1 -5.34%
CC(C)NC(=O)CSc1ccccc1C(=O)NCc1ccc2c(c1)OCO2 6.02%
CC(CN1CCOCC1)c1ccccc1 (centres undefined) 7.1%
CCCOc1cccc(C(=O)Nc2nnn(CCC)n2)c1 -6.61%
COn1c(=O)c(=O)n(OC)c2ccccc21 3.76%
Cc1cccc(N2CCN(C(=O)c3cnn4c(C(F)F)cc(-c5ccccc5)nc34)CC2)c1C 3.2%
CC1CCC(N2CC(=O)N(Cc3ccc4c(c3)OCO4)C(c3ccc(F)cc3)C2=O)CC1 (centres undefined) 1.08%
O=C(CN1CCN(C(=O)c2ccco2)CC1)Nc1ccc2c(c1)OCO2 -13.2%
CC(=O)c1c(C)[nH]c(C(=O)NCc2ccc(C)cc2)c1C 4.49%
O=C(CSCc1ccccc1)N1CCc2ccccc21 1.56%
O=C1CSC(c2ccc(Cl)cc2)N1 (centres undefined) -2.99%
COC(=O)c1ccc(Sc2ccc(F)cc2)c(N)c1 1.93%
Cc1ccc(OCC(=O)N/N=C\c2ccco2)c(C)c1 8.22%
Cc1ccnc(NC(=O)c2ccc(NC(=O)c3ccco3)cc2)c1 1.44%
CSc1ccccc1NC(=O)c1cc(C2CC2)on1 5.92%
O=P(c1ccc2c(c1)OCCO2)(N1CCOCC1)N1CCOCC1 2.3%
Cc1cc(=O)oc2ccc(OCC(=O)O)cc12 -9.94%
CC(C)C(c1nnnn1Cc1ccccc1)N1CCC(C(N)=O)CC1 (centres undefined) 3.2%
COCCCNC(=O)C1CC(=O)N(CCc2ccccc2)C1 (centres undefined) 7.75%
COc1ccc(-n2nc(C(=O)NCC(=O)Nc3cccc(C)n3)c3ccccc3c2=O)cc1 -9.02%
Cc1nnc(SCC(=O)N2CCc3ccccc3C2)s1 21.3%
CCOC(=O)C1=C(C)NC2=C(C(=O)CC(C)(C)C2)C1c1ccsc1 (centres undefined) 1.22%
CC(=O)Nc1cccc(Oc2cc(C#N)c(C#N)cc2N2CCOCC2)c1 2.12%
CCOC(=O)c1ccc(COC(=O)CCc2nc(-c3ccccc3)c(-c3ccccc3)o2)cc1 -0.92%
COc1cccc(OC)c1C(=O)Nc1ccc(N2CCCCC2)cc1 4.14%
CCc1cccc(C)c1N(C(=O)Cn1c(CO)nc2ccccc21)C(C)COC (centres undefined) 20.8%
COc1ccccc1NC(=O)/C=C/C(N)=O 4.44%
CC1(C)Cc2c(sc3nc(SCC(=O)NCc4ccccc4)n(-c4ccccc4)c(=O)c23)CS1 1.32%
O=C(CN1CCSCC1)N/N=C/c1ccc(F)cc1 -8.31%
OCCN1CCOCCOCCN(CCO)CCN(CCO)CC1 29.9%
CCC(CC)C(=O)N1CC(=O)Nc2ccc(Br)cc2C1c1ccccc1 (centres undefined) -3.26%
O=C(Cc1ccc(-n2c(=O)[nH]c3ccccc3c2=O)cc1)N1CCN(c2cccc(Cl)c2)CC1 3.03%
CCOc1ccc(NC(=O)CCS(=O)(=O)c2ccc3c(c2)CCCN3C(=O)CC)cc1 19.3%
CCOC(=O)c1ccccc1NS(=O)(=O)c1ccc(OC)cc1 -1.8%
CCOC(=O)N1CCN(Cc2nc(N)nc(Nc3ccc(C)cc3)n2)CC1 17.1%
CC(=O)Nc1ccc(NC(=O)CSCc2cnn(-c3ccccc3)c2-n2cccc2)cc1 6.64%
CCCC(C(=O)NCc1ccco1)N(C(=O)CNS(=O)(=O)c1ccccc1)C1CCCC1 (centres undefined) -1.8%
C=CCN(C(=O)Cn1ncc2c1-c1cc(C)ccc1OC2)c1ccccc1 7.94%
Oc1ccccc1CNc1ncc(Br)cc1Br -10.8%
COC(=O)c1ccc(CSc2ccc3nnc(-c4ccccc4)n3n2)o1 1.01%
CC1CN(S(=O)(=O)c2ccccc2)C(C)CN1S(=O)(=O)c1ccccc1 (centres undefined) 1.71%
Cc1cccc(C)c1NC(=O)CSc1nnc(-c2ccccc2)n1Cc1ccc2c(c1)OCO2 3.72%
COc1ccccc1CNS(=O)(=O)c1ccc(C)cc1 -5.43%
Cc1nc(NNC(=O)c2ccccc2)cc(-c2ccccc2)n1 -2.36%
O=C(CCc1ccccc1)NCc1cccnc1 23.1%
COc1ccc(-c2cn(-c3ccc(C)cc3)c(=O)n2CC(=O)Nc2ccc(OC)c(OC)c2)cc1 -1.74%
C=CCn1c(SCc2c(C)noc2C)nc2sc3c(c2c1=O)CCC(C)C3 (centres undefined) -0.06%
CC1(C)N=C(c2ccccn2)C(C)(C)N1O -1.83%
Cc1cccc(NC(=O)CN2C(=O)CNC2=O)c1 7.39%
O=[N+]([O-])c1ccc(Oc2ccc(F)cc2Br)c2ccncc12 -2.08%
O=c1nc(N2CCOCC2)nc2n1CCO2 0.16%
O=C(Cc1c(F)cccc1Cl)N1CCN(C(=O)c2ccco2)CC1 2.75%
Cc1ccc(CNC(=O)C2CCCN2C(=O)NCc2ccccc2)cc1 (centres undefined) 26.7%
COc1ccc(N(CC(=O)NC2CCCCC2)S(=O)(=O)c2c(C)[nH]c(=O)[nH]c2=O)cc1 8.86%
CCC1(C)Cc2c(sc3nc(SC)nc(N)c23)CO1 (centres undefined) 14.2%
CCCC(O)(c1ccc(OC)cc1)C(CN(C)C)c1ccccc1 (centres undefined) -1.37%
O=c1[nH][nH]c(C(F)(F)F)c1C=NCc1ccccc1Cl -12.4%
CCOc1cc(CN2CCN(C(=O)CC(C)C)CC2)ccc1OC 0.6%
CC1=NN(C(C)C)C(=O)C1 28.4%
CCOC(=O)c1cnc(SCC(=O)Nc2ccccc2C(=O)OC)nc1N -1.2%
Cc1cc(C)cc(OCc2nnc(SCC(=O)OC3CCCCC3)o2)c1 2.82%
CCN(CC)C(=O)CSc1nnc(C2CCCCC2)o1 5.02%
CCOc1ccc(-c2nc(C)sc2CC(=O)O)cc1 -1.47%
O=C(COc1ccc(Cl)cc1)Nc1ccccc1CO 2.06%
CC(C)C(=O)Nc1nnc(Sc2ccc(N(C)C)cc2)s1 -3.42%
Cc1ccc(OCC(=O)Nn2cnc3ccccc32)cc1 13.2%
CCOc1c(Cl)cc(/C=N/O)cc1OC -2.81%
